High-throughput results: PubChem BioAssay, National Center for Advancing Translational Sciences (NCATS)
Compounds with a hit are over-represented: about 4.7% of the library has one in this group of screens.
TRHR agonist = TRH receptor (human) agonism | activation, % at 2 µM | 360,000 tested, 0.18% active | P34981 | TRHR cells, calcium flux fluo-8, FDSS agonist mode; note: 0% is about no effect
Target sequence (P34981 whole entry, looked up): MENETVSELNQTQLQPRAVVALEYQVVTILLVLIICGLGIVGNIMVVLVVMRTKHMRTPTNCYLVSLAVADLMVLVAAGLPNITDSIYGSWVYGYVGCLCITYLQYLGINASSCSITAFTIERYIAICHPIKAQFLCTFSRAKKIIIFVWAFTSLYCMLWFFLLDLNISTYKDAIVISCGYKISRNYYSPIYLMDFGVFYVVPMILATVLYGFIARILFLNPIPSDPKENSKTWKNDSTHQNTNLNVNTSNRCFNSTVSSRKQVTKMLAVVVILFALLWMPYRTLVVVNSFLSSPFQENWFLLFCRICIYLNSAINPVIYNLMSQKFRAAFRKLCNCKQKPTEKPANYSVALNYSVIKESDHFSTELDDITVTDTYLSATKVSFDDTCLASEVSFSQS
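Read-out: compound-evoked intracellular calcium rise in TRHR cells, fluo-8 dye, kinetic FDSS fluorescence at 1 s/cycle following a 10-cycle baseline. Cells cultured overnight before dye loading (30 min–1.5 h, RT).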
TRHR PAM = allosteric enhancers of human TRH receptor; P34981; TRHR cells, fluo-8 calcium fluorescence, EC20 TRH enhancement; enhancement, % at 2 µM; 360,000 tested, 0.66% active; in the data active = enhancement above about 30%; note: 0% is about no effect
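TRHR-expressing cells loaded with fluo-8 calcium dye were read kinetically (ex 480/em 530) during compound addition, then stimulated with an EC20 of TRH (10 nM final). Enhancement of the Gq-mediated intracellular calcium response was scored.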
D1 PAM = potentiators of human D1 dopamine receptor. P21728. HEK293 TREx D1 cells, calcium flux, dopamine EC20 potentiation. potentiation, % at 10 µM. 360,000 tested, 0.036% active. AID 504651; in the data active = potentiation above about 30%; note: 0% is about no effect
D1 antagonist = antagonists of human D1 dopamine receptor | P21728 | HEK293 TREx D1 cells, calcium flux, dopamine EC80; hits give low values | activity change, negative = inhibition, % at 10 µM | 360,000 tested, 3.2% active; in the data active = activity change below about -30%; note: % is set by controls: 0 for no effect and ±100 for the full control effect
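Antagonism measured as reduced calcium response to an EC80 dopamine addition following 180 s compound pre-read; cells were inducible HEK293 Trex D1 plated overnight at 30 C, read kinetically at 1 cycle/sec.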
D1 ag = human D1 receptor agonism. HEK293 T-REx D1 cells, calcium flux, agonist mode. P21728. activation, % at 2 µM. 360,000 tested, 1% active; note: 0% is about no effect
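Tetracycline-induced HEK293 TREx D1 cells, force-coupled to calcium signalling, were dye-loaded with a no-wash calcium kit. Compound was pin-added after a 10 s baseline. Fluorescence was read kinetically at 1 cycle/s for 180 s, with calcium rises flagged as agonism.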
* hit, by the source's call; . = no result given. Cut-off read from the data, not from the text of the source, unless noted: active = activation above about 30%; inactive = the rest.

SMILES | TRHR agonist | TRHR PAM | D1 PAM | D1 antagonist | D1 ag
CN(Cc1ccccc1)C(=O)CSc1nc2ccsc2c(=O)n1-c1ccc(F)cc1 | 0.1 | 9.5 | 0.4 | 21.1 | 6.2
CNc1nc(N)nc(-c2cc(Cl)ccc2OC)n1 | 0.3 | 0.3 | 0.2 | -30.1* | -1.2
O=C(O)c1ccc(N/N=C/c2ccc(OC(=O)c3cccc(Cl)c3)cc2)cc1 | 1.2 | -0.5 | -6.8 | -35.9* | 37.0*
CCN1CCN(CCNC(=O)C2CCCN(Cc3nc(-c4cccc(Cl)c4)oc3C)C2)CC1 (stereo unspecified) | -0.1 | 3.0 | -6.2 | -39.4* | 0.7
Cc1cccnc1NC(=O)C1CCN(S(=O)(=O)c2ccc3c(c2)CCC(=O)N3)CC1 | 0.4 | -2.2 | 1.9 | -42.6* | 0.2
COc1ccc(Nc2cc(C)nc(NCc3ccccc3)n2)cc1 | -0.7 | -0.3 | -2.8 | 1.2 | 17.8
CCOc1cc(C)c(S(=O)(=O)NC2CCCCC2)cc1C | 0.3 | 0.3 | -5.0 | -32.5* | 18.2
CCOC(=O)Nc1csnn1 | 1.2 | 6.2 | 0.7 | -14.3 | 2.8
COC(=O)c1ccc(NC(=O)C[n+]2ccccc2)cc1 | 0.6 | -0.8 | -2.4 | 1.8 | 5.4
COc1ccc(/C=C/C(=O)Nc2ccc(Cl)cc2Cl)cc1 | -0.6 | -4.3 | 0.6 | 6.3 | 2.3
Cc1nn(CC(=O)NC2CC2)c(=O)c2cc3cc(F)ccc3n12 | 0.3 | 34.2* | -5.5 | -2.4 | 1.5
O=C(NC(Nc1nc2ccc([N+](=O)[O-])cc2s1)(C(F)(F)F)C(F)(F)F)c1cccnc1 | 14.3 | -3.6 | -11.0 | -34.9* | 35.9*
CN(C)c1ccc(/C=C/C(=O)c2cccnc2)cc1 | 95.4* | 6.4 | -8.8 | -0.5 | 175.6*
CC(C)c1ccc(NC(=O)C(C)N(c2ccccc2)S(C)(=O)=O)cc1 (stereo unspecified) | 0.8 | 4.9 | -1.5 | -5.4 | -1.4
CCOP(=O)(c1ccccc1)c1nc(-c2ccc(F)cc2)oc1N1CCCCC1 (stereo unspecified) | 2.3 | 0.5 | -4.1 | 3.9 | 32.9*
Cc1cc(NS(=O)(=O)c2ccccc2)c(C)c(Cl)c1O | 4.5 | -5.6 | -3.7 | -23.2 | 43.9*
Cc1ccc(NC(=O)CCCc2nnc3n(C)c(=O)c4sccc4n23)cc1F | -0.5 | -6.2 | -0.3 | -3.1 | 3.2
CCOC(=O)c1sc2ccccc2c1NC(=O)c1coc2ccccc2c1=O | 0.4 | 36.8* | 0.6 | -6.3 | 1.2
Oc1ccc(Br)cc1/C=N/Nc1nc(N2CCCCC2)nc(N2CCOCC2)n1 | 2.0 | -0.6 | -3.1 | -2.6 | 2.8
CCN(CC)c1ccc2cc(-c3nc(-c4cc(OC)c(OC)c(OC)c4)no3)c(=O)oc2c1 | 122.0* | 12.6 | -1.1 | -28.7 | 153.2*
CCc1sc(C(=O)N(CCCOC)c2c(N)n(CC(C)C)c(=O)[nH]c2=O)cc1C | -0.5 | 0.6 | -5.2 | 13.3 | 0.3
CCOC(=O)c1[nH]c(C)c(CCC(=O)Nc2c(C)cc(C)cc2C)c1C | -0.8 | 5.0 | -2.9 | -7.1 | 5.9
COc1cc(NC(=O)CN(C)C2CCCCC2)c(C)cc1[N+](=O)[O-] | -1.0 | -2.5 | -10.7 | -73.7* | 0.0
COc1ccc(-n2ncc3c(N4CCN(c5cccc(C)c5)C(C)C4)ncnc32)cc1 (stereo unspecified) | 0.0 | -7.9 | 3.0 | 14.8 | 3.2
CCOc1ccccc1NC(=O)Cn1ncc2c(=O)oc3ccc(C)cc3c21 | -0.5 | -1.7 | 0.3 | 0.7 | 0.8
SMILES | TRHR agonist | TRHR PAM | D1 PAM | D1 antagonist | D1 ag
Cc1cc(C)nc(/N=C(/NC(=O)c2ccccc2)Nc2ccccc2)n1 | -0.6 | 0.4 | -10.1 | -4.8 | -1.6
Cn1c(=O)oc2cc(S(=O)(=O)NC3CCCc4ccccc43)ccc21 (stereo unspecified) | 0.5 | 1.4 | . | -35.9* | 20.4
CCN(CC)CCN1C(=O)C(=O)/C(=C(/O)c2c(C)[nH]c(C(=O)OC)c2C)C1c1ccco1 (stereo unspecified) | 0.3 | 30.1* | -2.2 | 1.3 | 1.0
CC1=C(C(=O)Nc2c(C)cc(C)cc2C)C2(CCN(C(C)C)CC2)OC1=O | -0.8 | 3.4 | -2.7 | -0.8 | 4.9
CCCn1nc([N+](=O)[O-])c(C(C#N)c2nc3ccccc3o2)c(Cl)c1=O (stereo unspecified) | -0.5 | 0.3 | -4.2 | 4.3 | -1.3
COC(=O)c1sc(NC(=O)c2ccco2)nc1C | -0.4 | 4.8 | 1.4 | -2.1 | 5.7
Cc1nc(N2CCOCC2)c2c(C(=O)Nc3cccc(C(F)(F)F)c3)c(C)oc2n1 | -0.2 | -5.8 | -0.1 | 3.2 | -1.1
CC(C)[C@H](NC(=O)c1ccccc1Br)C(=O)OCc1nc2ccsc2c(=O)[nH]1 | -0.4 | -8.1 | -2.7 | -30.2* | 1.8
O=C1CCC[C@@H]2Cc3[nH]c4c(Cl)ccc(Cl)c4c3[C@@H]3CCN1[C@H]23 | 0.0 | 3.1 | -1.1 | -17.9 | 6.7
CC(C)[C@H](NC(=O)N1CC(=O)Nc2ccccc21)C(=O)N[C@H](C(=O)O)c1ccccc1 | 0.4 | 30.4* | -3.5 | 9.4 | 4.3
Cc1cc(C(=O)NCc2cccc(Br)c2)c2c(C)nn(-c3ccccc3)c2n1 | 2.1 | -5.7 | 1.9 | -4.5 | 6.1
O=C(Nc1ccccc1)c1cccc(N2C(=O)C3C4C=CC(C5CC45)C3C2=O)c1 (stereo unspecified) | 0.0 | 0.0 | 4.2 | -38.0* | 9.5
COc1ccc(COc2ncnc3ccc(Br)cc23)cc1F | 0.9 | -0.2 | 31.7* | 18.7 | 3.8
COc1ccc(Cl)cc1NC(=O)C1CCN(S(=O)(=O)c2ccc3c(c2)CC(C)N3C(C)=O)CC1 (stereo unspecified) | -0.2 | 1.2 | 2.8 | -5.0 | 0.7
COc1ccccc1N1CCN(Cc2cccc(OC)c2OC)CC1 | -0.2 | -0.7 | -7.6 | -41.8* | 7.6
O=C(CN1C(=O)COc2ccc(S(=O)(=O)N3CCCCCC3)cc21)N1CCN(c2ccc(F)cc2)CC1 | -1.6 | 1.4 | 2.1 | 14.4 | 0.0
Cc1cccc(NC(=O)CN(C)C(=O)c2ccc3ccccc3n2)c1C | -0.2 | -0.9 | -0.7 | -8.7 | 5.6
COC(=O)c1ccc(CN2CCN(C3CCCCC3)C(CCO)C2)cc1 (stereo unspecified) | -0.8 | 19.7 | -0.9 | 0.1 | -0.6
Cc1ccc(NC(=O)CN2C(=O)S/C(=C\c3cc(Cl)c(OCC(=O)O)c(Cl)c3)C2=O)cc1 | 0.1 | 12.3 | 1.1 | 0.7 | 0.2
Cc1ccc(Cl)cc1N1CCN(C(=O)CCCn2c(=O)[nH]c3ccc(Br)cc3c2=O)CC1 | 0.6 | 0.3 | -0.1 | 7.3 | -0.6
Cc1ccc(NC(=O)c2sc(-n3nc(C)c(Cc4ccc5c(c4)OCO5)c3C)nc2C)cc1C | -0.2 | -4.3 | 0.2 | -10.5 | 3.2
